Screening results: PubChem BioAssay, National Center for Advancing Translational Sciences (NCATS)
PTAP TSG101 blk – blocks PTAP/TSG101 interaction to inhibit HIV-1 budding | Potency, µM (top dose mostly 115 µM), for inactives: at the highest dose activity change, negative = inhibition, hits mostly inhibitors | 340,000 tested, under 10 active | Q99816 | Fluorescence polarization, FITC-PTAP peptide / Tsg101 binding; active = well fitted inhibition curve with a large enough effect in the main read-out, with a control signal flat, not every such curve was filed as active; inconclusive = small, poorly fitted or top-dose-only effect, or effect the other way, or a change in a side signal; inactive = no such curve, though single readings can be large or run the other way; note: potency is the fitted concentration of half-maximal effect; % of control where 0% means no effect
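Tsg101 binding domain (10 uM final) was mixed with compound and a FITC-labeled PTAP peptide (50 nM final) in HEPES pH 7.5 buffer with NaCl, Tween 20, EDTA and TCEP; fluorescence polarization was read after 20 min at r.t.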
TRPML1 ag – human mucolipin-1 channel agonism; Q9GZU1; TRPML1-expressing cells, Ca2+ dye fluorescence, FDSS; activation, % (concentration not given with the values); hit rate 0.12% among 410,000; AID 624414; in the data active = activation above about 50%; inconclusive = mostly about 30% to 49%; note: 0% is about no effect
Target sequence (Q9GZU1 whole entry, looked up): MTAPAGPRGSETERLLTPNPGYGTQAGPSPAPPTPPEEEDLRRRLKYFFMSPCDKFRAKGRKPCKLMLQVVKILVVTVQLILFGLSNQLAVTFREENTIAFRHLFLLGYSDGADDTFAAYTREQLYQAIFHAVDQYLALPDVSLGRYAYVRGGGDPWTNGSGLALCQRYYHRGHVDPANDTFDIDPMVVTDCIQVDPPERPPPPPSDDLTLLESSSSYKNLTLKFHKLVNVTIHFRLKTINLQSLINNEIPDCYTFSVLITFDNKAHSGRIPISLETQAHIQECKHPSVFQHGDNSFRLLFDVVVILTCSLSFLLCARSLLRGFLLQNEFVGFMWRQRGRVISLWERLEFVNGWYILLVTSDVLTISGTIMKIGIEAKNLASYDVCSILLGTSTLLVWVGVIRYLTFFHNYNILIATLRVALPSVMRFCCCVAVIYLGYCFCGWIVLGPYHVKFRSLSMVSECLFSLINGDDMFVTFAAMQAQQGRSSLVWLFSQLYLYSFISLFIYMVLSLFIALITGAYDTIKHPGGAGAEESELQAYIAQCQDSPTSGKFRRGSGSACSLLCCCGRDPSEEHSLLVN
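Tetracycline-induced TRPML1-DL cells are seeded and incubated overnight before loading with a no-wash Ca2+ dye and quencher. Agonist activity is taken from the 110 s fluorescence read following compound pin-transfer on an FDSS, before EC80 54-4 challenge.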
BRCA1 expr act – increases BRCA1 expression; Potency, µM (doses to about 46.1 µM), inactives show top-dose activation, most hits filed as activators; AID 624202; MCF7-BRCA1-FFLuc reporter, luminescence, 48 h; response scale: scaled: vehicle 0%, 10 µM genistein 100%; hit rate 1.1% among 380,000; note: potency is the fitted concentration of half-maximal effect; nearly all actives have a fitted effect of over 80% in size
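First, MCF7-BRCA1-FFLuc cells (2000/well) attach for 2 h; next, compounds are pin-added and incubated 48 h at 37 °C; finally, luciferase reagent is added and luminescence read after 15 min.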
TRPML1 inh – blocks the human TRPML1 channel. Q9GZU1. TRPML1-inducible cells, Ca2+ dye fluorescence, FDSS; stronger effect = lower value; inhibition of EC80 agonist-evoked calcium signal. activity change, negative = inhibition, % (concentration not given with the values). hit rate 0.02% among 390,000. AID 624415; in the data active = activity change below about -50%; inconclusive = between about -30% and that limit;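 note: stimulus is agonist 54-4 at its EC80 concentration; % is set by controls: 0 for no effect and ±100 for the full control effect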
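Tet-induced TRPML1-DL cells loaded with Ca8 no-wash calcium dye were read kinetically on FDSS. Compound addition was followed by EC80 agonist 54-4 (4 uM final); inhibition was read over 110 s.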
IL-2 act – IL-2 activation. hit rate 0.065% among 360,000. activation, % (series mostly up to about 46 µM). IL-2 activation reporter assay, cell-based qHTS; stimulated with anti-CD3/CD4/CD28 beads; in transgenic mouse T cells; in the data active = activation above about 50%; inconclusive = mostly about 30% to 49%; note: 0% is about no effect
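Screening format: compound pinned onto unstimulated transgenic mouse T cells, 60 min incubation, then anti-CD3/anti-CD4/anti-CD28 bead stimulation for 18 hours at 37 degrees C, followed by EGFP and DsRed detection.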
PKM2 activator – increases activity of human pyruvate kinase M2 | P14618 | purified PKM2, Kinase-Glo ATP luminescence, activation; response scale: 0% is enzyme alone, no compound | Potency, µM (series often up to 57.5 µM), inactives show top-dose activation, actives largely listed as activators | hit rate 0.34% among 260,000 | AID 1631; note: potency is the fitted concentration of half-maximal effect; % is set by controls: 0 for no effect and ±100 for the full control effect; nearly all actives have a fitted effect of over 55% in size
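Purified hPK-M2 (>95% pure) converted ADP (0.1 mM final) to ATP with 0.5 mM PEP in 50 mM imidazole pH7.2, KCl, MgCl2, Tween 20, BSA; 1 h at room temperature. ATP detected by Kinase-Glo luminescence.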
Numbers without * were called inactive; ? = inconclusive; nt = not tested or not shown; ! = a repeat was not active; [ ] = remark or other dose. Hits are enriched below; roughly 1.3% of the tested compounds scored in any of these assays. Unless noted, calls come from the whole dose curve; as a rule, active = well fitted activation curve with a large enough effect; inconclusive = small, poorly fitted or top-dose-only effect; inactive = no such curve, though single readings can be large or run the other way.

SMILES	PTAP TSG101 blk	TRPML1 ag	BRCA1 expr act	TRPML1 inh	IL-2 act	PKM2 activator
COc1ccc(C(=O)COC(=O)c2cccc(-n3cnnn3)c2)c(OC)c1	-1.8%	2.2	2.51µM*	-8.6	1.8	nt
CC(=O)c1ccc(NC(=O)Nc2cccc3ccccc23)cc1	-3.3%	-0.3	3.98µM*	-11.9	5.0	-2.2%
COc1ccccc1N=c1oc2cc(O)ccc2cc1C(=O)NCC1CCCO1 (stereo not given)	-7.8%	2.1	-13.1%	7.1	-0.5	-2.7%
Cc1nc(NC(=O)Nc2ccc(Cl)cc2)sc1C	0.1%	2.0	5.62µM*	6.5	0.4	0.7%
O=[N+]([O-])c1ccc(C=NNc2ccccc2)cc1	7.2%	5.7	15.1%	10.4	-0.3	nt
COC(=O)c1ccc(/C=C2\Oc3ccccc3NC2=O)cc1	-0.9%	-0.6	2.24µM*	-5.0	-3.5	nt
Cc1ccc(C(=O)NCC(=O)N(C)Cc2ccccc2C)s1	nt	-0.6	11.2µM*	-0.8	0.4	nt
CCOC(=O)c1ccc2[nH]c3c(c2c1)CCCCC3=O	-1.4%	1.5	3.98µM*	0.2	-0.7	3.7%
CCOC(=O)/C(=C/C=C1\Sc2cc(C)c(C)cc2N1CC)C(C)=O	?	89.8*	-14.5%	-2.6	2.3	2.0%
O=C(Nc1ccc(Br)cc1)c1ccco1	-20.4%	0.1	?	-9.5	1.5	-5.9%
CN1OC[C@@H]2CN[C@H](c3ccc(-c4cccc(F)c4)cc3)C[C@@H]21	nt	0.9	11.2µM*	10.2	-1.7	nt
CCC(=O)/C=C1/Sc2ccc(OC)cc2N1CC	-4.1%	-0.7	2.7%	27.7	-0.4	-2.7%
CCC(Oc1ccc(F)cc1)C(=O)Nc1nc(-c2ccc(F)cc2)ns1 (stereo not given)	nt	1.8	nt	-8.4	nt	nt
CC(C)(C)CC(=O)Nc1ccc(Nc2ccccc2)cc1	-4.1%	3.4	6.31µM*	-5.8	-1.0	2.7%
CC[n+]1c(/C=C2\Sc3ccccc3N2C)ccc2cccc(C)c21	18.5%	29.5	-75.7%	-12.2	159.9*	-73.8%
Cc1cc(C)c(NC(=O)Cn2c(=O)n(CCc3ccccc3)c(=O)c3ccccc32)c(C)c1	nt	-0.2	4.1%	3.1	nt	nt
O=C(Cn1cc(C(F)(F)F)cc(Cl)c1=O)NCc1ccc(F)cc1	0.0%	-0.5	11.2µM*	-12.1	4.8	nt
CCCCNC(=O)Nc1ccnn1C1CCCCC1	-3.8%	0.0	-13.7%	-1.7	1.6	3.98µM*
C(=C\c1ccccc1)/C=N/Nc1nc2ccccc2s1	-2.5%	4.0	7.94µM*	-3.7	-0.2	0.4%
CCOC(=O)Nc1ccc2c(c1)ncn2C1CCCCC1	-5.7%	0.5	12.6µM*	-4.5	-1.1	-4.6%
C/C(=N\NC(=O)c1csc(C)c1C)c1ccc(C)s1	-1.9%	1.2	10µM*	37.0	-3.0	-4.5%
COc1cccc(-c2ccnc3c(-c4ccccc4)c(C)nn23)c1	nt	1.5	11.2µM*	22.2	nt	nt
Cc1[nH]c2ccccc2c1C(=O)C(=O)N1CCCc2ccccc21	-5.2%	1.6	-50.1%	-21.0	-0.1	0.7%
O=C(Nc1nnc([C@H]2C[C@H](O)[C@@H](CO)O2)s1)Nc1ccccc1F	nt	-0.1	92.1%	nt	0.8	nt
CC(C)(C)n1ncc2c(=O)n(Cc3ccccc3CS(=O)(=O)c3ccccc3)cnc21	nt	1.4	nt	-6.9	nt	nt
SMILES	PTAP TSG101 blk	TRPML1 ag	BRCA1 expr act	TRPML1 inh	IL-2 act	PKM2 activator
COc1ccccc1C(=O)COC(=O)c1ccc(N(C)C)cc1	-1.4%	0.4	3.98µM*	8.0	-2.8	-2.3%
CCc1ccc(NC(=O)Cn2c(C(=O)OC)cc3oc(C)cc32)cc1	nt	3.7	nt	-10.6	nt	nt
O=C(O)C/C(=C\c1cc(Br)cs1)c1nc2ccccc2o1	-0.7%	-0.2	-23.2%	28.5	1.1	nt
Cc1cc(-c2ccc(C(C)C)c(S(=O)(=O)N3CCOc4ccccc43)c2)on1	-0.6%	138.7*	-37.0%	-28.0	-2.5	nt
O=C(Nc1cccc(Cl)c1)c1ccncc1	-4.7%	0.5	33.8%	2.5	-1.6	-0.1%
Cc1c(F)cccc1NS(=O)(=O)c1ccc2c(c1)n(C)c(=O)c(=O)n2C	-13.2%	0.1	-17.4%	-6.4	-4.8	0.708µM*
COc1cc(/C=C(\C#N)c2nc3ccccc3o2)ccc1O	?	53.1*	-34.6%	-2.6	15.8	-8.6%
CC#CCN1c2ccccc2[C@]23C[C@@H](C(=O)OC)N(S(=O)(=O)c4ccc([N+](=O)[O-])cc4)C2=NC(C(=O)OC)=C(C(=O)OC)[C@H]13	nt	nt	nt	nt	nt	-2.0%[11.5 µM]
CCc1nc(SCc2ccc(Br)cc2)n[nH]1	-8.1%	-0.5	10µM*	5.9	-3.2	nt
Nc1nc2cc3c(cc2cc1C(=O)NCc1ccc(F)cc1)OCO3	nt	-0.2	-34.3%	nt	-0.1	nt
COc1ccc(/C(N)=N/OC(=O)C2CCCCC2)cc1	-0.4%	0.0	?	17.6	-3.8	-13.0%
CCC(=O)Nc1ccc(CC)cc1-c1nc2ccccc2n(CC(=O)Nc2ccccc2C)c1=O	nt	-0.2	nt	-5.3	nt	nt
Cc1ccc(CC(=O)NO)cc1	nt	-0.4	0.0%	nt	nt	nt
Clc1ccccc1-c1nc(-c2ccncc2)no1	-4.9%	-0.2	1.78µM*!	4.7	2.0	-0.7%
COc1ccc(COC(=O)NC2CCN(S(=O)(=O)c3ccc(OC)cc3)CC2)cc1	-2.0%	1.2	-34.2%	-1.8	-1.3	20µM*
CCCCCN=C(C)c1c(O)c2ccccc2oc1=O	-0.6%	1.9	11.2µM*	21.4	0.0	-5.8%
CC1CCc2c(C(=O)Nc3nccs3)csc2C1 (stereo not given)	2.3%	-0.1	12.6µM*	-0.2	-0.2	-2.4%
O=[N+]([O-])c1ccc(O/N=[N+](\[O-])N2CCCC2)c([N+](=O)[O-])c1	nt	1.2	0.0%	4.6	nt	nt
COc1ccc(Nc2nc3ccc(Cl)cc3n3nnnc23)cc1OC	nt	0.7	nt	-11.6	nt	nt
Cc1cc([N+](=O)[O-])ccc1NC(=O)c1csc(C)c1C	-1.7%	1.4	5.01µM*	17.5	-4.2	-6.8%
O=c1c(/C=C(\O)c2ccccc2)nc2ccccc2n1-c1ccccc1	?	?	36.2%	25.5	88.8*	-2.0%
CCCCNC(=O)C[C@@H]1C[C@@]2(C(=O)OCC)CCCC=C2N(Cc2ccc3c(c2)OCO3)C1=O	nt	-0.7	0.0%	nt	-0.8	nt
CCC(=O)C1CCCN(C(=O)CCc2nnc(-c3ccc4c(c3)OCO4)o2)C1 (stereo not given)	-5.2%	0.4	78.8%	34.2	-1.8	-1.3%[0.46 µM]
Cc1cc(-c2nc(-c3ccc(C(C)(C)C)cc3)no2)no1	-4.7%	1.0	7.08µM*	-0.2	0.3	7.5%
CCOC(=O)c1ccc(NC(=O)CN(c2ccc(C)cc2)S(=O)(=O)c2ccc(OC)cc2)cc1	nt	1.1	nt	8.2	nt	nt
